# Results from article PMC7862700, “An all-to-all approach to the identification of sequence-specific readers for epigenetic DNA modifications on cytosine”.
# Key:
# Assay in all cases: DAPPL (digital affinity profiling via proximity ligation, sequencing); 10 mM Tris-HCl pH 7.5, 50 mM NaCl, 1 mM DTT, 4% glycerol, room temperature, 30 min; GST-TFs on glutathione beads, 16-mer random dsDNA library, 0.1% formaldehyde crosslink after washing; high values mean tight binding
# [1] = target: T1, FEV (Homo sapiens, UniProt Q99581 1-238); conditions: protein: recombinant; tags: N-terminal GST; dsDNA, one strand shown
# T1 sequence: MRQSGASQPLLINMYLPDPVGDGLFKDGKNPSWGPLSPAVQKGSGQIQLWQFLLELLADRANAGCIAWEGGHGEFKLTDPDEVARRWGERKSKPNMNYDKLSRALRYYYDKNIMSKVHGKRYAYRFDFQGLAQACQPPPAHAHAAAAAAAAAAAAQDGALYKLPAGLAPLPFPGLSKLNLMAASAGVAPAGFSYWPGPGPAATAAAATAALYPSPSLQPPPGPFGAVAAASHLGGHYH
# Summary of the method: (§1)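 Binding signal is defined as a hexamer's read frequency for one factor over its frequency for the tag-only sample. To obtain reads, GST-fused human transcription factors were expressed in yeast, captured on glutathione beads, barcoded with DNA and pooled with that sample. Pools met 200 nmole of a 16-mer random double-stranded DNA library in Tris/NaCl/DTT/glycerol buffer for 30 min at room temperature before washing, 0.1% formaldehyde crosslinking, proximity ligation (BsaI/T4 ligase, 1 h, 37 °C), PCR and Illumina NextSeq500 sequencing.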
# [2] = target: ETV5 (Homo sapiens, UniProt P41161 1-510); conditions: protein: recombinant; tags: N-terminal GST; dsDNA, one strand shown
# Chain of ETV5 (P41161 whole entry): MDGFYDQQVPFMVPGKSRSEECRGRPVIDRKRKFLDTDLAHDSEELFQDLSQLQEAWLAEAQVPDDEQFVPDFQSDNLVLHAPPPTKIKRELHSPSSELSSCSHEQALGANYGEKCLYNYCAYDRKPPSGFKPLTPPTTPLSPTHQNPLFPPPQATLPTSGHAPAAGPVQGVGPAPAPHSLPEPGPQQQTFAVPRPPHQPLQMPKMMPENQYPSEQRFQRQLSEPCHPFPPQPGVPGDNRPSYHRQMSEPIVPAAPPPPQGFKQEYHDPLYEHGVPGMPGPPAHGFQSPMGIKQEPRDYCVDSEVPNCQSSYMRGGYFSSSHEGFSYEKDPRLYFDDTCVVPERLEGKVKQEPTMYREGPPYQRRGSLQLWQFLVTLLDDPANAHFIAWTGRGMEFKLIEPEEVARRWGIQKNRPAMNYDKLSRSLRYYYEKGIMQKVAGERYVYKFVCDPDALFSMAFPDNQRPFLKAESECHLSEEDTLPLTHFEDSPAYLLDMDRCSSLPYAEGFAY
# Summary of the method: as §1
# [3] = target: HSF1 (Homo sapiens, UniProt Q00613 1-529); conditions: protein: recombinant; tags: N-terminal GST; chain copies: 3; dsDNA, one strand shown
# Chain of HSF1 (Q00613 whole entry): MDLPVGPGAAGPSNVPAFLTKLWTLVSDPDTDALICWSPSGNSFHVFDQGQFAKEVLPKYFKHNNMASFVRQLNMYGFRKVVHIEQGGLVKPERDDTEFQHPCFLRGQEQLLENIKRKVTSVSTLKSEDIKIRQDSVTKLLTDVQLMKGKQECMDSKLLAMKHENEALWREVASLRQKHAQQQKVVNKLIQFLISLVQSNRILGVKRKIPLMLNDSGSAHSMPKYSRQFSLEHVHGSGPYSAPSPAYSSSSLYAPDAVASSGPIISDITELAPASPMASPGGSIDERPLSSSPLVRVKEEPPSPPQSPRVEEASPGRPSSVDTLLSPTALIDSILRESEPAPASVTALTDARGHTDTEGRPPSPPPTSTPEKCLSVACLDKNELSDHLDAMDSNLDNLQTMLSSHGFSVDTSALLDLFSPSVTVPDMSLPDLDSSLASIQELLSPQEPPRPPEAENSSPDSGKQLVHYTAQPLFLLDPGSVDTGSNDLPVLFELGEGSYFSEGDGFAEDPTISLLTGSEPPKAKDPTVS
# Summary of the method: as §1
# [4] = target: T2, SPIC (Homo sapiens, UniProt Q8N5J4 1-248); conditions: protein: recombinant; tags: N-terminal GST; dsDNA, one strand shown
# T2 sequence: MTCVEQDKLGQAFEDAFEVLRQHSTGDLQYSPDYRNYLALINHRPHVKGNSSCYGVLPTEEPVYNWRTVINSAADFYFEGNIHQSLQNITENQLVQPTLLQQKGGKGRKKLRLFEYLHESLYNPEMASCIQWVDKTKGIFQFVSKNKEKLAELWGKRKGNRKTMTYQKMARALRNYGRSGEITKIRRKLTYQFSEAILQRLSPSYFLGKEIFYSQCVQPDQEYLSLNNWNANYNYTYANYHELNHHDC
# Summary of the method: as §1
# [5] = target: ELF4 (Homo sapiens, UniProt Q99607 1-663); conditions: protein: recombinant; tags: N-terminal GST; dsDNA, one strand shown
# Chain of ELF4 (Q99607 whole entry): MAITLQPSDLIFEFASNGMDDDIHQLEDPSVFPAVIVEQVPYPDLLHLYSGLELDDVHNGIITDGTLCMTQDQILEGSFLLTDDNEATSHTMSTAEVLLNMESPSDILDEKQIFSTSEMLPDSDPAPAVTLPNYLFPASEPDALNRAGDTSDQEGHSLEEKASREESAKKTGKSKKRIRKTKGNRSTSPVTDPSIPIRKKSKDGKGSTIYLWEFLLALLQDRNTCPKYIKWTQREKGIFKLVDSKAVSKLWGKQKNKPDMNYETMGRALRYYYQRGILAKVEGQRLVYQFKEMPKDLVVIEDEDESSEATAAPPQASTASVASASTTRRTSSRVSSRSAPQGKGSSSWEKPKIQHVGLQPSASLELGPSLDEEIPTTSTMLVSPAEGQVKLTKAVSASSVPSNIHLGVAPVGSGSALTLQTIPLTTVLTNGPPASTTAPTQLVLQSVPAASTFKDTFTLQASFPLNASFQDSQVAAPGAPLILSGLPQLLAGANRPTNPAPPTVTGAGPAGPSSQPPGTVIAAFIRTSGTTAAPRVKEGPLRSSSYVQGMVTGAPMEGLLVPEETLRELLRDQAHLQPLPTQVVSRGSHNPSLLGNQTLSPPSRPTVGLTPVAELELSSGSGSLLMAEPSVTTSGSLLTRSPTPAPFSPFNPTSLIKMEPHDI
# Summary of the method: as §1
# [6] = target: T3, ELK4 (Homo sapiens, UniProt P28324-2 1-405); conditions: protein: recombinant; tags: N-terminal GST; dsDNA, one strand shown
# T3 sequence: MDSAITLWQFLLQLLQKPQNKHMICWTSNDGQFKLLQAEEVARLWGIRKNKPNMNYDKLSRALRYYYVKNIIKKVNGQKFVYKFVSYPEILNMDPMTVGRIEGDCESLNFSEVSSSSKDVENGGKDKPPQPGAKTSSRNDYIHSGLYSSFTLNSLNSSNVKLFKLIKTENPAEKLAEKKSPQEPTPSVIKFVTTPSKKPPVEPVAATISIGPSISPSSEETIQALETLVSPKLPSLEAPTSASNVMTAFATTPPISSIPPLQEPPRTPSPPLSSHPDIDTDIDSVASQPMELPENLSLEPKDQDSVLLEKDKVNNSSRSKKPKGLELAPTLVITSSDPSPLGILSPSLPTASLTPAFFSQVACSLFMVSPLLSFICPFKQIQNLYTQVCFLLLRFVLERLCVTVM
# Summary of the method: as §1
# [7] = target: T4, ETV2 (Homo sapiens, UniProt O00321 1-342); conditions: protein: recombinant; tags: N-terminal GST; dsDNA, one strand shown
# T4 sequence: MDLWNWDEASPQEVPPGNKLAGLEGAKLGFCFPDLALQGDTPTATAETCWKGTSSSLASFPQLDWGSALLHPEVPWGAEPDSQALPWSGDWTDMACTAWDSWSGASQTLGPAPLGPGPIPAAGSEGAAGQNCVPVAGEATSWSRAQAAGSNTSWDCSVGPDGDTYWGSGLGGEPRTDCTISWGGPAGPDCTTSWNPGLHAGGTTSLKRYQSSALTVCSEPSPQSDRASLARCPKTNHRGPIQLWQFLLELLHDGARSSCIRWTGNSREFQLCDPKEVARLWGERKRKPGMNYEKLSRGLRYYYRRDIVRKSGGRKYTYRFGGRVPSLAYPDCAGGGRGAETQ
# Summary of the method: as §1
# [8] = target: T5, ELF3 (Homo sapiens, UniProt P78545 1-371); conditions: protein: recombinant; tags: N-terminal GST; dsDNA, one strand shown
# T5 sequence: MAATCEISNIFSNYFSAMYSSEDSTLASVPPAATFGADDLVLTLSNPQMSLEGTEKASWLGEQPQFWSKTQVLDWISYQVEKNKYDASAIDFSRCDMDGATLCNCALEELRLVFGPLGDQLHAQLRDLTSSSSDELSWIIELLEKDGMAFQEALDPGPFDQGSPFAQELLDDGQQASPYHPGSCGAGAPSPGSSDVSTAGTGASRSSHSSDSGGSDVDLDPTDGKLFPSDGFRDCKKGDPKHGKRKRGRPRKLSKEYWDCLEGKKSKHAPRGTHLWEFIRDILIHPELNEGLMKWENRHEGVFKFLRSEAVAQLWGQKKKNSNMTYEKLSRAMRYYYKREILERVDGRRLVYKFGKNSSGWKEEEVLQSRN
# Summary of the method: as §1
# [9] = target: CRX (Homo sapiens, UniProt O43186 1-299); conditions: protein: recombinant; tags: N-terminal GST; dsDNA, one strand shown
# Chain of CRX (O43186 whole entry): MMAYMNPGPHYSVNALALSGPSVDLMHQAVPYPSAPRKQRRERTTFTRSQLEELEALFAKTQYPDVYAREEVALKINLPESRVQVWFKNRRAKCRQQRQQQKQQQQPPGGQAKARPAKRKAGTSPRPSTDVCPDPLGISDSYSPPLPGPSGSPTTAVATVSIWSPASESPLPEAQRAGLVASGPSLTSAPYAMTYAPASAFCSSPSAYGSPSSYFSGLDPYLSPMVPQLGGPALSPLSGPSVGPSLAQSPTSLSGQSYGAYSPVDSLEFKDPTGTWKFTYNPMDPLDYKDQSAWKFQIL
# Summary of the method: as §1
sequence,measurement,setting,value
CGCCTT,binding signal,[1],"1.39 fold enrichment (6-mer frequency, TF over GST control)"
same,binding signal,[2],"1.37 fold enrichment (6-mer frequency, TF over GST control)"
same,binding signal,[3],"1.32 fold enrichment (6-mer frequency, TF over GST control)"
same,binding signal,[4],"1.47 fold enrichment (6-mer frequency, TF over GST control)"
same,binding signal,[5],"1.54 fold enrichment (6-mer frequency, TF over GST control)"
same,binding signal,[6],"1.52 fold enrichment (6-mer frequency, TF over GST control)"
same,binding signal,[7],"1.64 fold enrichment (6-mer frequency, TF over GST control)"
same,binding signal,[8],"1.26 fold enrichment (6-mer frequency, TF over GST control)"
same,binding signal,[9],"1.38 fold enrichment (6-mer frequency, TF over GST control)"
